Values joined by “and” are separate entries in the source; they are usually repeats but may differ in a detail not shown here. Equal values may be shown once. A number with no mark means an inactive call. Results filed as inconclusive are left out. Entries that show only a call come without a potency. Active and inactive are the calls of the source. Unless noted, calls follow the shape of the dose curve; as a rule, active = well fitted curve in the direction sought with a large enough effect; inconclusive = small, poorly fitted or top-dose-only effect, or another doubt; inactive = no such curve, though single readings can be large; an effect the other way counts as inactive or inconclusive.
Columns and labels:
[1] = biological target: Ubiquitin carboxyl-terminal hydrolase 1 (Homo sapiens) (UniProt O94782); assay: Inhibitors of USP1/UAF1: Pilot qHTS (AID 504865); also: nearly all actives have a fitted effect of over 35% in size; also: potency is read from the fitted curve at half-maximal effect
Outline: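 1nM USP1/UAF1 + cpd, 15 min RT; start w/ Ub-Rho 150nM final; kinetic FL 480/540 nm, 6 reads q60 s. Buffer 50mM HEPES pH 7.8, 0.5mM EDTA, 1mM TCEP, 0.01% Tween-20, 0.1 mg/ml BSA.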

[2] = Inducers of the Endoplasmic Reticulum Stress Response (ERSR) in human glioma: Validation (AID 504836)
Outline: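 Stably transfected U87-MG glioma cells carrying a GRP78-based luciferase sensor; 16 h compound incubation. Luminescence end-point read 10 min after Bright-Glo addition at room temperature.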

[3] = biological target: Bile acid receptor (Homo sapiens) (UniProt Q96RI1); assay: qHTS assay for small molecule agonists of farnesoid X receptor signaling (AID 588527; calls by dose curve; also: series mostly up to about 77 µM); details: HEK293T FXR-UAS-bla, beta-lactamase ratio, 16 h; stronger effect = higher value
Outline: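 Quantitative HTS used FXR-UAS-bla HEK293T cells with 16 h compound incubation at 37 C. EC50 values came from concentration-response curves normalized to chenodeoxycholic acid.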

[4] = biological target: Glucocorticoid receptor (Homo sapiens) (UniProt P04150); assay: qHTS assay for small molecule agonists of glucocorticoid receptor signaling (AID 588532; active = well fitted curve in the direction sought with a large enough effect in the signal ratio, with a control signal flat; the % refers to the signal ratio); details: HeLa MMTV-bla, beta-lactamase ratio, agonist, 18 h; stronger effect = higher value; percent of dexamethasone control, DMSO zero
Outline: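 HeLa GRE-bla reporter cells; 18 h compound exposure at 37 C; 2 h CCF4 loading at room temperature; fluorescence at 460 and 530 nm; EC50 by Hill equation.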

[5] = qHTS for Inhibitors of ATXN expression: Validation of Cytotoxic Assay (AID 588349); also: potency is read from the fitted curve at half-maximal effect
Outline: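 HEK293 cells were dosed with titrated compounds for 72 hr at 37 degrees C. Viability was read by CellTiter Glo luminescence, with intracellular ATP as the marker of cell survival.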

[6] = qHTS for Inhibitors of ATXN expression: Validation (AID 588378); also: nearly all actives have a fitted effect of over 75% in size; also: potency is read from the fitted curve at half-maximal effect
Outline: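 Cells: HEK293-ATXN2-FFLuc, phenol-red free DMEM, 2 h attachment. Compound pin-transfer, 24 h, 37 degrees C, 5% CO2. CellTiter-Fluor 30 min, Ex405/Em525; Bright-Glo 5 min, luminescence 2 s exposure.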

[7] = biological target: Estrogen receptor (Homo sapiens) (UniProt P03372); assay: qHTS assay for small molecule agonists of estrogen receptor alpha signaling (AID 588514; calls by dose curve; also: nearly all actives have a fitted effect of over 70% in size)
Outline: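 ER-alpha-UAS-bla GripTite HEK 293 cells in medium with 2% charcoal/dextran-treated FBS were treated with compound titrations at 37 C for 18 hrs; beta-lactamase reporter read by CCF4 fluorescence after 2 hrs at RT.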

[8] = biological target: Bile acid receptor (Homo sapiens) (UniProt Q96RI1); assay: qHTS assay for small molecule antagonists of farnesoid X receptor signaling (AID 588526; calls by dose curve)
Outline: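 Antagonist mode: titrated compounds tested against chenodeoxycholic acid stimulation (normalized to 50 uM CDCA and DMSO) in GeneBLAzer HEK293T cells for 16 h. Beta-lactamase read by CCF4 fluorescence; IC50 from Hill fits.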

[9] = biological target: Estrogen receptor (Homo sapiens) (UniProt P03372); assay: qHTS assay for small molecule antagonists of estrogen receptor alpha signaling (AID 588513; active = well fitted curve in the direction sought with a large enough effect in the signal ratio, with a control signal flat, not every such curve was filed as active; the % refers to the signal ratio)
Outline: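 Beta-lactamase reporter, antagonist mode, HEK 293 GripTite cells; 0.5nM E2 stimulus, 18 h, 37 C; CCF4 dye 2 h RT; fluorescence. IC50 and efficacy from Hill fits, normalized to E2 and DMSO.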

Chain of Estrogen receptor (Homo sapiens) (P03372 whole entry, looked up): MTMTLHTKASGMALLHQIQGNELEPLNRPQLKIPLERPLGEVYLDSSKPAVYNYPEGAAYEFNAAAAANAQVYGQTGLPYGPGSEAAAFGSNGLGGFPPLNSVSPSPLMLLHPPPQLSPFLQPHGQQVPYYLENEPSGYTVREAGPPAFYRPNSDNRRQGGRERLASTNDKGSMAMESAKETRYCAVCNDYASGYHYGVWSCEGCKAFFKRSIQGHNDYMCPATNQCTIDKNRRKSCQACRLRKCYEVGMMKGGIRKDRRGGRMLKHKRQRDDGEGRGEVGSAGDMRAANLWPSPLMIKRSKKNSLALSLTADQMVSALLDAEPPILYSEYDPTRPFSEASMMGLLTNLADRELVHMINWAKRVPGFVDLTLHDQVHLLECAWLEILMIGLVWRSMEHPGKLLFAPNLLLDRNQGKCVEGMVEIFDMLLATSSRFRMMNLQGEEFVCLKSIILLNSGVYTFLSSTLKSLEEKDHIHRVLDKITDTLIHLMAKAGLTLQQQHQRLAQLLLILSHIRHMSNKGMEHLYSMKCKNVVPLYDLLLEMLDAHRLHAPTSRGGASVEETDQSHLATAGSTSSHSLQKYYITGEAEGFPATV
Chain of Ubiquitin carboxyl-terminal hydrolase 1 (Homo sapiens) (O94782 whole entry, looked up): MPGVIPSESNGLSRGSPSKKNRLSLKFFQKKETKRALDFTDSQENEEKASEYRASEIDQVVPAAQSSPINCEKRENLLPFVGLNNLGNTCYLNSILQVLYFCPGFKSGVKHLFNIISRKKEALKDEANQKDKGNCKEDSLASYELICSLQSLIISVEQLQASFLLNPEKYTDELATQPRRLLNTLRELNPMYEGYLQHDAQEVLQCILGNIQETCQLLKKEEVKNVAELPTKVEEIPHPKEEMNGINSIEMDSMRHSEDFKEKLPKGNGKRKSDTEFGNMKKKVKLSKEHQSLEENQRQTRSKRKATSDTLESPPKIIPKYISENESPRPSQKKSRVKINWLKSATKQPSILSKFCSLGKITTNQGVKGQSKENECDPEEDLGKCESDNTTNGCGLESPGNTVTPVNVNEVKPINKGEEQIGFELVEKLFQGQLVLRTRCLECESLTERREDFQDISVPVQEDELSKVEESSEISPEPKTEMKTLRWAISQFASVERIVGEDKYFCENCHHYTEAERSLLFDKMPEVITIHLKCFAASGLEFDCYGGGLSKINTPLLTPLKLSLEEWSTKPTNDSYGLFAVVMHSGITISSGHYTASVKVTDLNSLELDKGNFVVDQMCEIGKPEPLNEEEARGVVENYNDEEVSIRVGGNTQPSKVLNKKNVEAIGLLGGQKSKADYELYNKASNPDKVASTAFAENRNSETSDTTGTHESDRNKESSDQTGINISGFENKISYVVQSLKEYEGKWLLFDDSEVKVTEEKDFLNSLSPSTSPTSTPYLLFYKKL
Chain of Bile acid receptor (Homo sapiens) (Q96RI1 whole entry, looked up): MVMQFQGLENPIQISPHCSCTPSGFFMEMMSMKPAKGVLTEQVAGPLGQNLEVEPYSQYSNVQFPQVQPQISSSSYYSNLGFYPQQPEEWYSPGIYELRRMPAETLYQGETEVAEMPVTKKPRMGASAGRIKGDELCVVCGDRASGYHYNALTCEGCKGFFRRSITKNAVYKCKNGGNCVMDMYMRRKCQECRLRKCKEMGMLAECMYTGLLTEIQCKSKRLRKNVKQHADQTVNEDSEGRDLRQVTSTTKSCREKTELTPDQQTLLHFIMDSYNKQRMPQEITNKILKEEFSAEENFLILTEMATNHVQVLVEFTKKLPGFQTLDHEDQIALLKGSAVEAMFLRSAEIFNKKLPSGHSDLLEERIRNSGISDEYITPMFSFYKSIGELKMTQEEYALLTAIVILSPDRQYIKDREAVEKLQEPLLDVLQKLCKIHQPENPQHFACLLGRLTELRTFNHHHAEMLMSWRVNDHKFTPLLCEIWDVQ
Chain of Glucocorticoid receptor (Homo sapiens) (P04150 whole entry, looked up): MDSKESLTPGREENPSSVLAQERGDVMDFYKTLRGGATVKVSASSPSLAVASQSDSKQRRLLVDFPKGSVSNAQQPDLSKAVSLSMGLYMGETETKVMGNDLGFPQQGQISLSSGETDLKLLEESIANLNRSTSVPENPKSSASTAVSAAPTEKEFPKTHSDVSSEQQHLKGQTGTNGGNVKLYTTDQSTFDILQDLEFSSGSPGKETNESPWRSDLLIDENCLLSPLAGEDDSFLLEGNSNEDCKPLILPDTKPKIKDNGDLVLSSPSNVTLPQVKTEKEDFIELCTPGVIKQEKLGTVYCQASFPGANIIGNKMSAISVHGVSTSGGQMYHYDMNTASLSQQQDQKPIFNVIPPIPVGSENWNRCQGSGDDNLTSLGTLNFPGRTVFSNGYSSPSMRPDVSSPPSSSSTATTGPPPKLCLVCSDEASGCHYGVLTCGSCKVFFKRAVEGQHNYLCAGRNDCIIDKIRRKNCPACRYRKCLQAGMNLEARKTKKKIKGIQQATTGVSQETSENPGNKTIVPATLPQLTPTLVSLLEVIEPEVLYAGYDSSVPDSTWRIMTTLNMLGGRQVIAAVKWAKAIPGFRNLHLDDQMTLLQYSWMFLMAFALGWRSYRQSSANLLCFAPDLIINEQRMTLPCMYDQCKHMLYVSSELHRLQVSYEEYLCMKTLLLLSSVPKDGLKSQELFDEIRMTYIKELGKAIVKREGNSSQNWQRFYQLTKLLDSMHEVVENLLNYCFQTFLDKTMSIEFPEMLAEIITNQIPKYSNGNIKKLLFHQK

In the case of `CC[N+]1(C)CCCC(OC(=O)C(O)(c2ccccc2)c2ccccc2)C1` (stereo unspecified), the Potency [1] is reported as “inactive”.
For `Clc1ccc(C(c2ccccc2Cl)C(Cl)Cl)cc1` (stereo unspecified), the outcome [2] was “inactive” and the activation [3] was 3.36%.
With `CN(C)CCC=C1c2ccccc2CCc2ccccc21` the outcome [2] was “inactive”, the Potency [1] was “inactive” and the activation [3] was -2.7% and 0.944%. It also gave an activation [4] of -8.68%.
With `CN(Cc1cnc2nc(N)nc(N)c2n1)c1ccc(C(=O)N[C@@H](CCC(=O)O)C(=O)O)cc1` the outcome [2] was “inactive” and the activation [3] was -5.02%.
For `Cc1ccc(-c2nc3ccc(C)cn3c2CC(=O)N(C)C)cc1`, the Potency [1] was “inactive”.
For `CC(C)OC(=O)C(C)(C)Oc1ccc(C(=O)c2ccc(Cl)cc2)cc1`, the outcome [2] was “inactive” and the activation [3] was 2.77%.
With `CC(C)(C)NCC(O)c1cc(Cl)c(N)c(Cl)c1` (stereo unspecified) the Potency [1] was “inactive”.
In the case of `CCCC1CCCCN1` (stereo unspecified), the Potency [1] is reported as “inactive”.
For `CNCCC(Oc1ccc(C(F)(F)F)cc1)c1ccccc1` (stereo unspecified), the outcome [2] was “inactive”, the Potency [5] was 28.2 µM (active) and the Potency [6] was 14.1 µM (active).
With `Cc1c(OCC(F)(F)F)ccnc1CS(=O)c1nc2ccccc2[nH]1` (stereo unspecified) the outcome [2] was “inactive” and the Potency [6] was “inactive”.
For `Cn1c(CCCC(=O)O)nc2cc(N(CCCl)CCCl)ccc21`, the Potency [1] was “inactive”.
In the case of `COc1ccc(Cl)cc1C(=O)NCCc1ccc(S(=O)(=O)NC(=O)NC2CCCCC2)cc1`, the outcome [2] is reported as “inactive” and the activation [3] is reported as 0.916%.
For `CC(=O)Nc1cc([As](=O)(O)O)ccc1O`, the Potency [1] was “inactive”.
In the case of `CC1=C(/C=C/C(C)=C/C=C/C(C)=C/C(=O)Nc2ccc(O)cc2)C(C)(C)CCC1`, the outcome [2] is reported as “inactive” and the activation [3] is reported as -5.41%.
In the case of `CN(C)CCOC(C)(c1ccccc1)c1ccccn1` (stereo unspecified), the outcome [2] is reported as “inactive” and the activation [3] is reported as -1.68%.
In the case of `CCN(CC)CCN1C(=O)CN=C(c2ccccc2F)c2cc(Cl)ccc21`, the Potency [1] is reported as “inactive”.
With `O=C(O)c1ccc2[nH]cc(CCCCN3CC=C(c4ccccc4)CC3)c2c1` the Potency [1] was “inactive”.
For `CC(C)NCC(O)c1ccccc1Cl` (stereo unspecified), the Potency [1] was “inactive”.
For `CCN(CC)CCOC(=O)C(O)(c1ccccc1)c1ccccc1`, the Potency [1] was “inactive”.
For `CC1(C)NC(=O)N(c2ccc([N+](=O)[O-])c(C(F)(F)F)c2)C1=O`, the outcome [2] was “inactive” and the activation [3] was 0.399%.
For `Cc1cn([C@H]2C=C[C@@H](CO)O2)c(=O)[nH]c1=O`, the outcome [2] was “inactive” and the activation [3] was -2.48% and 1.31% and -0.393%.
In the case of `Cc1ccccc1C(OCCN(C)C)c1ccccc1` (stereo unspecified), the outcome [2] is reported as “inactive” and the activation [3] is reported as -1.23%.
In the case of `CC(C)C(=O)Nc1ccc([N+](=O)[O-])c(C(F)(F)F)c1`, the outcome [2] is reported as “inactive”, the Potency [7] is reported as “inactive” and the activation [3] is reported as -2.87% and 6.82%.
For `CCCCNC(=O)NS(=O)(=O)c1ccc(C)cc1`, the outcome [2] was “inactive” and the activation [3] was 0.0302% and 2.67%.
With `Cc1cn([C@H]2C[C@H](N=[N+]=[N-])[C@@H](CO)O2)c(=O)[nH]c1=O` the outcome [2] was “inactive” and the activation [3] was -3.84%.
In the case of `CC(COc1ccccc1)N(CCCl)Cc1ccccc1` (stereo unspecified), the outcome [2] is reported as “inactive”, the Potency [1] is reported as “inactive” and the activation [4] is reported as -12.9%.
For `CCN(C(C)=O)c1cccc(-c2ccnc3c(C#N)cnn23)c1`, the Potency [1] was “inactive”.
In the case of `CCC1(c2ccccc2)C(=O)NCNC1=O`, the outcome [2] is reported as “inactive” and the activation [3] is reported as -0.167% and -0.256%.
For `CC(C)CC(N(C)C)C1(c2ccc(Cl)cc2)CCC1` (stereo unspecified), the Potency [1] was “inactive”.
With `O=c1[nH]cc(F)c(=O)[nH]1` the outcome [2] was “inactive” and the activation [3] was -1.24%.
In the case of `NCCc1cc(O)c(O)cc1O`, the Potency [1] is reported as 50.1 µM (active).
For `O=P1(NCCCl)OCCCN1CCCl` (stereo unspecified), the Potency [1] was “inactive”.
In the case of `CC(C)NCC(O)c1ccc(O)c(O)c1` (stereo unspecified), the outcome [2] is reported as “inactive” and the Potency [5] is reported as “inactive”.
For `CC(C)(N)Cc1ccc(Cl)cc1`, the Potency [1] was “inactive”.
For `Cc1cc(SCc2sc(-c3ccc(C(F)(F)F)c(F)c3)nc2C)ccc1OCC(=O)O`, the Potency [8] was “inactive” and the activation [3] was -2.28%.
With `C#CCOC(C(=O)OCCN(C)C)(c1ccccc1)c1ccccc1` the Potency [1] was “inactive”.
In the case of `Oc1ccccc1-c1ccccc1`, the Potency [1] is reported as “inactive”, the outcome [9] is reported as “inactive” and the Potency [7] is reported as “inactive”.
With `Nc1ccc(O)c(C(=O)O)c1` the activation [3] was -5.01% and -0.178%.
In the case of `CCc1nc(N)nc(N)c1-c1ccc(Cl)cc1`, the activation [3] is reported as -5.01% and -3.58%.

Source: PubChem BioAssay (NCATS)
